The list is not random: actives were taken first. Their share in the collection is about 9.2%.
Rab9 prom act: qHTS Assay for Rab9 Promoter Activators; Huh7 Rab9 promoter-luciferase reporter, luminescence, 24 h; 320,000 tested, 2.8% active; Potency, µM (top dose mostly 9.22 µM), for the others: at the top dose activation, negative = inhibition, usual class: activators; further: % of control where 0% means no effect; nearly all actives have a fitted effect of over 60% in size
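Cells were plated at 1500 per well in reduced-serum medium with 10% FBS and left 2 h. Compound in DMSO was then added for 24 h at 37 °C. Reporter signal was read by luminescence after 10 min with luciferase detection reagent.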
FLuc counter: qHTS profiling assay for firefly luciferase inhibitor/activator using purifed enzyme and Km concentrations of substrates (counterscreen for miR-21 project). Luciferin 4-monooxygenase (Photinus pyralis), P08659. purified FLuc, Km substrates, luminescence inhibition. Potency, µM (highest dose often 57.5 µM), without a hit: top-dose activity change, negative = inhibition, most hits filed as inhibitors. 360,000 tested, 6.9% active;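 further: plate controls were vehicle for no effect and reference inhibitor for full effect; nearly all actives have a fitted effect of over 55% in size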
Target sequence (P08659 whole entry, looked up): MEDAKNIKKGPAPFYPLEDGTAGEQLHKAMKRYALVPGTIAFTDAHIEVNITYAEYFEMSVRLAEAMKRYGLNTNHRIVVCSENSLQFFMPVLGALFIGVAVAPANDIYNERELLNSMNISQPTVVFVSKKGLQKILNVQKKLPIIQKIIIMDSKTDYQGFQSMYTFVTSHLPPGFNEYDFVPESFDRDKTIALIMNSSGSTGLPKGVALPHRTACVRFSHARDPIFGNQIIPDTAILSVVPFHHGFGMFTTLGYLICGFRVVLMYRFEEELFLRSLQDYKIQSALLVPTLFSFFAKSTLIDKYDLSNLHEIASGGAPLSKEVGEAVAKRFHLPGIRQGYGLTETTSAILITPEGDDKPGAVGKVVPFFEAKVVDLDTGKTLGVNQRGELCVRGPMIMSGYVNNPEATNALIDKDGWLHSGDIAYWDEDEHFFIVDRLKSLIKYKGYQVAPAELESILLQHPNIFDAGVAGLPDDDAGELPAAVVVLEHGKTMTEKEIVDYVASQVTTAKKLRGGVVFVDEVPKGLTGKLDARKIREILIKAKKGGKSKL
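Purified P. pyralis luciferase (10nM final) with 10uM D-luciferin and 10uM ATP (Km levels) in 50mM Tris acetate pH 7.5, 10mM Mg acetate, 0.01% Tween-20, 0.05% BSA; qHTS 6-point titration, ~60 µM downward; luminescence read.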
ELG1 genotox: qHTS screen for small molecules that induce genotoxicity in human embryonic kidney (HEK293T) cells expressing luciferase-tagged ELG1 | 330,000 tested, 1.3% active | HEK293T ELG1-luciferase reporter, luminescence, 16 h | Potency, µM (top dose mostly 46 µM), for inactives: at the highest dose activity change, positive = activation, hits mostly activators; further: % of control where 0% means no effect; nearly all actives have a fitted effect of over 60% in size
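After overnight (16 hr) compound treatment at 37 °C, ELG1-luciferase HEK293T cells were lysed with ONE-Glo; luminescence quantified 30 min later at room temperature.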
ELG1 repair inh: qHTS screen for small molecules that inhibit ELG1-dependent DNA repair in human embryonic kidney (HEK293T) cells expressing luciferase-tagged ELG1; 330,000 tested, 2.3% active; HEK293T ELG1-luciferase reporter, luminescence, 16 h; DNA damage induced by 5-fluorouridine; Potency, µM (titrated, usually from 46.1 µM), for the others: at the highest dose activity change, negative = inhibition, usual class: inhibitors; further: on the % scale 0 is the no-effect control and ±100 the full control effect; nearly all actives have a fitted effect of over 55% in size
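Overnight (16 hr) co-exposure of 2,000 cells/well to 5-fluorouridine and compound at 37 °C preceded detection. Luciferase was quantified via ONE-Glo luminescence; loss of signal denotes inhibition.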
SMN2 splice enh: qHTS Assay for Enhancers of SMN2 Splice Variant Expression. HEK293 SMN2-luciferase splicing reporter, luminescence, 30-36 h. Potency, µM (doses to about 46.1 µM), without a hit: at the top dose activity change, positive = activation, hits mostly activators. 210,000 tested, 2.8% active; further: % of control where 0% means no effect; nearly all actives have a fitted effect of over 55% in size
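qHTS luciferase splicing reporter: luminescence rises when SMN2 exon 7 is included in transfected HEK293 cells. Compound exposure lasted 30-36 h at 37C, with 4.5 mM final sodium butyrate as control, followed by a ONE-Glo read.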
NPC1 promoter act: qHTS Assay for NPC1 Promoter Activators. Huh7 NPC1 promoter luciferase reporter, 24 h. Potency, µM (top dose mostly 9.22 µM), for the others: top-dose activation, actives largely listed as activators. 320,000 tested, 2.4% active. AID 485313, 2010; further: % of control where 0% means no effect; nearly all actives have a fitted effect of over 60% in size
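Quantitative HTS used a cell-based reporter: Huh7 cells stably bearing the NPC1 promoter upstream of luciferase were treated with compounds for 24 h, and promoter activation was read as luminescence.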
An asterisk follows results filed as active; ? = inconclusive; / = no result given; [ ] = dose if it differs, or a comment. The call rests on the fitted dose curve; in most records, active means well fitted curve in the direction sought with a large enough effect; inconclusive means small, poorly fitted or top-dose-only effect, or another doubt; inactive means no such curve, though single readings can be large; an effect the other way counts as inactive or inconclusive. Potency means the concentration at half of the fitted maximal effect.

SMILES | Rab9 prom act | FLuc counter | ELG1 genotox | ELG1 repair inh | SMN2 splice enh | NPC1 promoter act
CCn1nc(NS(=O)(=O)c2ccc([N+](=O)[O-])cc2)c2cc3cc(C)ccc3nc21 | 11% | 11µM* | 5% | 17% | / | -2%
O=C(/C=C/c1c[nH]c2ccccc12)c1ccccc1 | 3.5µM* | 5.4µM* | 16µM* | ? | 10µM* | 3.2µM*
Nc1nc(NC(=O)c2ccccc2Cl)nn1-c1ccccc1 | 22% | -19% | 5% | ? | / | 2%
Cc1ccccc1C(=O)N1CCN(c2ccc(NC(=O)c3cccnc3)cc2)CC1 | -4% | -2% | -12% | ? | -30% | 0%
COc1ccc(N(C)C(=O)c2cc3c(s2)-c2ccccc2OC3)c(OC)c1 | -6% | 2% | -4% | ? | / | 0%
Cc1cc(SCc2ccc(Br)cc2)nc(=O)[nH]1 | 27% | -3% | 3%[9.26 µM] | ? | / | 15%
Cc1cc(NC(=O)c2ccccc2Cl)no1 | 4µM* | 15µM* | ? | ? | ? | ?
Cc1ccc(C(=O)c2no[n+]([O-])c2C(=O)c2ccc(C)cc2)cc1 | -48% | -13% | -2% | ? | -15% | -36%
CCCC(=O)Nc1ccc2nc(SCC(=O)Nc3ccc(N4CCOCC4)c(Cl)c3)sc2c1 | 29% | 3.8µM* | -12% | ? | -10% | 4µM*
CCOc1ncccc1C(=O)OCc1ccc(C(=O)OC)cc1 | -15% | ? | ? | ? | 14µM* | 10%
COc1cc(SC)ccc1C(=O)NCC1CCCCC1 | 20% | 15µM* | ? | ? | / | 30%
CC(C)c1nnc(SCC(=O)NC2CCCCC2)n1C | -3% | 1% | 0% | 6% | / | -4%
CCOc1ccc(/C=N/NC(=O)c2ccc(Cn3cc([N+](=O)[O-])cn3)o2)cc1 | / | 4.8µM* | / | / | 27% | /
N#Cc1ccc(CN2CCCC3(CCN(C(=O)c4cc(C(F)(F)F)cc(C(F)(F)F)c4)CC3)C2)cc1 | / | / | / | / | -17% | /
Cc1ccsc1/C=N/NC(=O)c1ccc2nc[nH]c2c1 | ? | ? | 9% | ? | 21% | 23%
COc1ccccc1C(=O)NCCNc1nc2cc(C)cc(C)c2cc1C#N | 2% | -14% | -11% | 9.2µM* | / | -8%
O=C(O)COc1ccc(-c2nnn(Cc3ccccc3F)n2)cc1 | -1% | 19µM* | 7% | 26% | 7% | 9%
Cc1ccc(NC(=O)c2ccc([N+](=O)[O-])cc2)cc1S(=O)(=O)N(C)C | ? | ? | 0% | 18µM* | 1% | ?
O=C(Nc1ccc(S(=O)(=O)Nc2ncccn2)cc1)c1cccc(S(=O)(=O)N2CCCC2)c1 | 2% | 3% | 7% | -1% | / | -2%
Cc1scc(C(=O)N/N=C/c2ccco2)c1C | 2.8µM* | 11µM* | ? | ? | 11µM* | ?
COc1ccc(CCN(C)CCC(=O)Nc2cc(C)ccc2C)cc1OC | -2% | 13µM* | -1% | ? | -7% | 1%
O=C(NC1CCCCCC1)c1c2c(nc3ccccc13)CCN(Cc1ccccc1)C2 | -1% | 3% | -7% | ? | 8% | -1%
COc1cc(OC)cc(N2C(=O)CSCC2=O)c1 | 0% | 0% | 1% | 1% | / | -4%
Cc1ccc(CN2CCSc3ccc(C(=O)N4CCN(c5cc(C)ccc5C)CC4)cc32)cc1 | / | 0% | / | / | -5% | /
COc1ccc(C(=O)COC(=O)c2ccccc2O)c(OC)c1 | 3.5µM* | 6µM* | ? | ? | / | ?
CN(Cc1ccsc1)C(=O)CCc1nnc(CCCc2ccccc2)o1 | 3.2µM* | 13µM* | ? | ? | / | 19%
COc1cccc(/C=C/c2ccc3cccc(O)c3n2)c1OC | ? | 2.7µM* | 18µM* | ? | / | 3.5µM*
